Screens: PubChem BioAssay, Sanford-Burnham Center for Chemical Genomics
Hits are enriched below; roughly 4% of the tested compounds scored in any of these assays.
TROY signal inh: blocks TROY-dependent signaling in reporter cells; Q293 LMP1-TROYcd NF-kB luciferase reporter, 4 h; inhibition, % at 10 µM; 360,000 compounds, 0.98% hits;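 active = compounds whose plate-normalised and pattern-corrected inhibition of the luciferase reporter signal at the single screening dose is 50% or more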
CF NFkB block: blocks PAF-induced NF-kB reporter in cystic fibrosis cells; inhibition, % at 5 µM; KKLEB NF-kB-GFP reporter, GFP fluorescence overnight; 360,000 compounds, 0.86% hits; AID 588850;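 active = at least 50% inhibition at 5 µM, scaled per plate between neutral and stimulator controls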;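 note: PAF is a Pseudomonas aeruginosa culture filtrate used as stimulus; plate controls were PAF-stimulated DMSO wells for no effect and unstimulated DMSO wells for full effect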
HIF-2a inh: blocks HIF-2a reporter activity; 360,000 compounds, 0.72% hits; AID 624352; 786-0 RCC cells HIF-2a reporter, luciferase luminescence, overnight; inhibition, % at 18.8 µM;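 active = inhibition of the luminescence signal of 40% or more relative to plate controls, in a single-dose primary screen at 18.75 µM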
Peg3 prom inh: inhibitors of Peg3 promoter; AID 588405; inhibition, % at 20 µM; 360,000 compounds, 1.7% hits; HeLa PEG-Prom luciferase reporter, luminescence, overnight;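 active = inhibition of at least 50% at 20 µM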
TWEAK-Fn14 inh: inhibitors of TWEAK-Fn14 interaction signaling; TWEAK-stimulated Fn14 reporter cells, luciferase luminescence, 8 h; inhibition, % at 10 µM; 360,000 compounds, 2% hits; AID 1159606; in the data active = inhibition above about 50%
KKLEB tox: reduces viability of KKLEB cystic fibrosis airway cells | KKLEB CF airway cells viability, ATPlite luminescence, overnight; hits give low values; cells stimulated with P. aeruginosa culture filtrate | activity change (cytotoxicity), % at 5 µM | 360,000 compounds, 0.36% hits | AID 602141;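 active = corrected activity change at or below -50% at 5 µM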
An asterisk follows results filed as active; . = no result given.

SMILES	TROY signal inh	CF NFkB block	HIF-2a inh	Peg3 prom inh	TWEAK-Fn14 inh	KKLEB tox
Cc1ccc(NCCC(=O)c2cccs2)cc1	-17	3	-345	-322	-22	-10
O=C(NCCc1cn2ccccc2n1)c1cc(COc2ccc3ncccc3c2)on1	41	45	-14	13	66*	-11
Cc1ccc(NC(=O)CSc2nsc(SCC(=O)Nc3ccc(C)cc3C)c2C#N)c(C)c1	7	-2	2	77*	-45	-8
C[C@@H]1CC[C@]2(C(=O)O)CC[C@]3(C)C(=CCC4[C@]56CC[C@@](O)(OC5)C(C)(C)C6CC[C@]43C)C2[C@H]1C (some centres not stated)	63*	40	1	27	8	10
COc1ccc2[nH]c3c(c2c1)CCN1C(=O)C(CC(=O)NC/C=C(\C)CCC=C(C)C)C[C@H](C(=O)N2CCOCC2)[C@@]31CCC1CCCC1 (some centres not stated)	-7	-16	0	59*	-5	8
CCCCn1c(N)c(N(C)C(=O)c2ccccc2Oc2ccccc2)c(=O)[nH]c1=O	-1	17	7	13	0	8
Cn1cccc1C(=O)OCC(=O)NCc1ccc2c(c1)OCO2	-31	5	-67	-69	-19	-14
Cc1ccc(-n2[nH]c3c4c(ccc3c2=O)C(=O)c2ccccc2C4=O)cc1	-17	-19	-4	-18	9	14
COc1ccc(CCn2c(-c3ccco3)nc3nc4ccccc4nc32)cc1	32	-10	-118	-69	57*	-3
COc1ccc(CCNC(=O)CCN2C(=O)C3CC=CCC3C2=O)cc1OC (configuration not stated)	-4	-7	15	8	4	4
Cc1cccc(NC(=O)CSc2cc(C(=O)c3nccn3C)c3ccccc3n2)c1	4	40	-11	19	-5	-54*
Cc1ccc(NC(=O)CSc2nnc3c(n2)[nH]c2ccccc23)cc1	4	-3	4	4	8	-1
N/C(=N\OC(=O)c1ccc(Cl)cc1)c1[nH]ncc1Br	18	-1	-112	-159	65*	1
CCC(=O)Nc1nc2c(s1)COc1ccccc1-2	-16	1	-24	-36	9	5
CN(C)CCCNC(=O)c1ccc(Cl)c(S(=O)(=O)N2CCCCCC2)c1	-2	1	18	91*	1	2
CN(CC(=O)NCCCN1CCOCC1)S(=O)(=O)c1ccc(Br)cc1	.	-4	13	14	63*	6
Cn1c(=O)c2c(SCC(=O)N3CCCc4ccccc43)nc(C3CC3)nc2n(C)c1=O	-5	-20	20	52*	16	-8
O=C(CSc1ncnc2ccccc12)Nc1ccc2c(c1)OCO2	-14	0	-39	-42	65*	10
Cc1ccc(-n2cc(CN3CCC(CO)(Cc4cccc(C(F)(F)F)c4)CC3)cn2)cc1	4	19	7	108*	6	-25
C[C@H](NC(=O)[C@@H]1CCCN1C(=O)[C@@H]1CCCN1C(=O)c1cccs1)c1ccccc1	-2	.	5	.	6	.
COc1ccc(N(C(=O)c2cccnc2)S(=O)(=O)c2cc(OC)ccc2OC)cc1	3	28	16	22	15	-22
Cc1ccc(C2(CCNS(=O)(=O)c3ccc(C)cc3)CCOC(C(C)C)C2)cc1 (configuration not stated)	19	-11	16	10	6	-5
Cc1nnc(NC(=O)C2CCCN2C(=O)Nc2ccccc2)s1 (configuration not stated)	-4	13	-4	-2	12	-1
COC(=O)c1sc(-c2ccc(C(C)(C)C)cc2)cc1NC(=O)CCC(=O)O	0	18	-141	-71	-6	4
CCN1C(N(C)CCc2c[nH]c3ccccc23)=N[C@@H](c2cccc(C(F)(F)F)c2)C(C(=O)OC)=C1C	-21	23	7	111*	-9	-24
SMILES	TROY signal inh	CF NFkB block	HIF-2a inh	Peg3 prom inh	TWEAK-Fn14 inh	KKLEB tox
COc1ccc(CCNc2oc(Cc3cccc4ccccc34)nc2C#N)cc1OC	23	19	7	29	33	-29
O=c1c(O)cccc2cc(O)c(O)c(O)c12	13	-10	25	19	78*	1
COCCN(Cc1nc(-c2ccc(-c3ccccc3)cc2)oc1C)C(C)C	-25	7	2	-134	78*	-5
N#CC[C@H](Cc1ccccc1)N1CCN(CCc2ccccc2)CCC1=O	4	5	3	0	-5	-4
O=C(NC1CC1)c1sc2cc(Cl)ccc2c1Cl	-46	-30	-222	-356	-11	7
COc1ccc(-c2nn(-c3ccccc3)cc2/C=N/N=C(N)N)cc1OC	25	12	15	104*	-1	-14
COc1ccc(/C=N/Nc2nc3ccccc3[nH]2)cc1OC	-64	-7	-188	-186	-10	1
Cc1ccc(S(=O)c2snnc2C)cc1 (configuration not stated)	-12	8	20	8	7	-13
O=C(O)c1ccc(NC2=C/C(=N/S(=O)(=O)c3cccs3)c3ccccc3C2=O)cc1	60*	87*	13	-4	98*	-21
CC(C)C(=O)Nc1ccc(-c2nc3cccnc3o2)cc1	13	-23	-23	-109	60*	10
C=CCn1c(SCC(=O)N2CC(=O)Nc3ccccc32)nc2scc(-c3cccs3)c2c1=O	10	-25	17	23	52*	24
Cc1ccc(C)c(NC(=O)CSc2nc3nc(-c4cccs4)cc(C(F)(F)F)c3c(=O)[nH]2)c1	53*	-5	-4	18	7	-4
Cc1ccc(NC(=O)CN(C)C(=O)CSc2ccc3c(c2)OCCO3)cc1	-19	-29	-43	-11	-2	12
CCc1c(C)nc2ccc(Br)cc2c1Cl	-31	2	-73	-81	-18	7
CCc1ccc(-c2csc(NC(=O)C3CC(=O)N(c4ccc5c(c4)OCCO5)C3)n2)cc1 (configuration not stated)	48	-12	-5	-17	75*	0
CCOc1cc(CNCC(C)C)cc(Cl)c1OCc1ccccc1	-10	8	7	9	6	-3
COc1ccc(OC)c(NC(=O)C(CCS(C)(=O)=O)NC(C)=O)c1 (configuration not stated)	10	-22	5	-8	-7	-11
NS(=O)(=O)c1ccc(NC(=S)N2CCC(O)CC2)cc1	-3	-8	16	1	-4	-4
NS(=O)(=O)c1ccc(N=Nc2c[nH]c(=O)c(O)c2)cc1	7	3	41*	17	2	1
C=CCNCC(=O)N1N=C(c2ccc3ccccc3c2)CC1c1ccc(OC)cc1 (configuration not stated)	3	16	-34	66*	8	-12
COc1ccc(/C=N/Nc2ncccc2[N+](=O)[O-])c(OC)c1	52*	8	-166	-59	72*	6
